RGS12 GoLoco inh: blocks human Gai1 binding to RGS12 GoLoco peptide, red readout; 0.44% of 230,000 active; AID 880; Potency, µM (series often up to 61.6 µM), most hits filed as inhibitors; P63096; Gai1:RGS12 GoLoco peptide FP, rhodamine, 10 min; active means well fitted inhibition curve with a large enough effect, not every such curve was filed as active; inactive means no such curve, though single readings can be large or run the other way; further: nearly all actives have a fitted effect of over 30% in size
KDM4E inh: inhibitors of human JMJD2E histone demethylase; B2RXH2; JMJD2E catalytic domain, FDH-coupled NADH fluorescence (FDH is formaldehyde dehydrogenase); Potency, µM (series often up to 57.1 µM), most hits filed as inhibitors; 1.6% of 230,000 active; AID 2147; further: nearly all actives have a fitted effect of over 50% in size
Target sequence (B2RXH2 1-337 limits assumed): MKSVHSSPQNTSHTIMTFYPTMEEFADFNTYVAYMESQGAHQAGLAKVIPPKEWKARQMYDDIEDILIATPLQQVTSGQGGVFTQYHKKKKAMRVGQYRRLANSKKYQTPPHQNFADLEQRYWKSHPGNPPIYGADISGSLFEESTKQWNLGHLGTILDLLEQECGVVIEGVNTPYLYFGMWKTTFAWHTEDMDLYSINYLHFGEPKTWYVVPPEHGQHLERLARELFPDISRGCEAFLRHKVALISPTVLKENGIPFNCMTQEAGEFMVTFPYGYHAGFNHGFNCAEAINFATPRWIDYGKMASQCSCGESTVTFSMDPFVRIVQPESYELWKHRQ
Coupling enz: coupling enzyme interference in Giardia aldolase counter-screen | coupling enzyme system counterscreen, AmpLite Red fluorescence | activity change, negative = inhibition, % at 58.2 µM, hits read low | 0.67% of 290,000 active | AID 2472; in the data active means activity change below about -30%
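Counterscreen of the coupled detection system alone, without aldolase: glyceraldehyde-3-phosphate coupling enzymes plus AmpLite Red readout. Compounds at 57.5 uM final, 10 min RT preincubation, 20 min RT reaction, fluorescence 525/598 nm.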
NPSR antagonist: antagonists of human neuropeptide S receptor cAMP signaling. 1% of 220,000 active. CHO-NPSR cells, cAMP TR-FRET, antagonist mode. Q6W5P4. Potency, µM (series often up to 38.3 µM), hits mostly inhibitors; active means well fitted curve in the direction sought with a large enough effect; inconclusive means small, poorly fitted or top-dose-only effect, or another doubt; inactive means no such curve, though single readings can be large; an effect the other way counts as inactive or inconclusive; further: nearly all actives have a fitted effect of over 50% in size
Target sequence (Q6W5P4 whole entry, looked up): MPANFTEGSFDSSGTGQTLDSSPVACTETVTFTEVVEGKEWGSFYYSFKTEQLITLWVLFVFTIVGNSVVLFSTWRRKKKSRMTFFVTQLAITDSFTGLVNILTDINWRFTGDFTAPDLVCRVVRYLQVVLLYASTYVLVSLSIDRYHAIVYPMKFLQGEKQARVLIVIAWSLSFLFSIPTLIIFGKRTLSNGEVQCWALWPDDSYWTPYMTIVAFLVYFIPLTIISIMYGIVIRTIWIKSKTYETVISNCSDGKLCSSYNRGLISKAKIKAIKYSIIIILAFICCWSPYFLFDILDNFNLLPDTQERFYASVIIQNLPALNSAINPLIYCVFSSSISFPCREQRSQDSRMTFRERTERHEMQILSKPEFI
ALDH1A1 inh: blocks purified human ALDH1A1 activity; Purified ALDH1A1, NADH fluorescence, propionaldehyde substrate; Potency, µM (titrated, usually from 75.3 µM), hits mostly inhibitors; 7.3% of 220,000 active
Sfp inh: Sfp phosphopantetheinyl transferase inhibition. 3.5% of 310,000 active. Biochemical Sfp PPTase activity, qHTS. Potency, µM, actives largely listed as inhibitors. AID 1490; active means well fitted curve in the direction sought with a large enough effect; inconclusive means small, poorly fitted or top-dose-only effect, or another doubt; inactive means no such curve, though single readings can be large; an effect the other way counts as inactive or inconclusive;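 further: the enzyme is Sfp with the accession as filed and its product quenches rhodamine fluorescence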
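Step 1, compound plus 15 nM Sfp-PPTase, 15 min, room temperature. Step 2, add rhodamine-CoA (5 uM) and BHQ-2-YbbR (12.5 uM). Step 3, read 525/598 nm fluorescence at 0 and 30 min.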
Of the large screens only hits and unclear results are named; the others gave an inactive call. This is a sample that favours compounds with a hit; in the whole collection about 8.5% have one here. Unless noted, the call rests on the fitted dose curve; in most records, active means well fitted inhibition curve with a large enough effect (not every such curve was filed as active); inconclusive means small, poorly fitted or top-dose-only effect, or another doubt; inactive means no such curve, though single readings can be large or run the other way.

COc1ccc(C2(CNC(=O)c3ccc(OCC(C)C)cc3)CCOCC2)cc1	none (no result: RGS12 GoLoco inh)
COc1ccc2[nH]cc(CCNc3cc(-c4ccccc4C(F)(F)F)ncn3)c2c1	Sfp inh 79µM (no result: NPSR antagonist)
O=C(CSc1ncn[nH]1)Nc1nnc(-c2ccccc2)s1	ALDH1A1 inh 28µM
CN(C)c1ccc(N=NS(=O)(=O)O)cc1	ALDH1A1 inh 10µM (no result: KDM4E inh, Coupling enz, NPSR antagonist, Sfp inh)
Cc1cc(NS(=O)(=O)c2ccc(NC(=S)NC(=O)c3cccnc3)cc2)no1	ALDH1A1 inh inconclusive
CN1CCN(c2nc(-c3ccc(Br)cc3)nnc2-c2ccccc2)CC1	NPSR antagonist inconclusive, ALDH1A1 inh 22µM, Sfp inh inconclusive
COC(=O)C1=C(C(=O)OC)C(c2ccc(OC)c(OC)c2)c2sc(=O)[nH]c2S1 (stereo not drawn)	KDM4E inh inconclusive, ALDH1A1 inh inconclusive, Sfp inh 20µM
CC(/C=C/c1ccccc1)=N/NC(=O)c1cccc(Br)c1	none
Brc1ccc(C=Nc2ccc3c(c2)OCCOCCOCCO3)s1	none
Cc1ccc(-n2c(N)c(C(=O)NCc3ccco3)sc2=S)cc1	ALDH1A1 inh inconclusive, Sfp inh inconclusive
COC(=O)c1ccc(C2/C(=C(/O)c3ccc(OC(C)C)cc3)C(=O)C(=O)N2c2cc(C)on2)cc1 (stereo not drawn)	none
Cc1ccc(NC(=O)C(SCC(=O)O)c2ccccc2)cc1C (stereo not drawn)	ALDH1A1 inh inconclusive
CN1Cc2cc(C(=O)c3cc(Cl)cc(CSc4ncccn4)c3O)cnc2NC1=O	ALDH1A1 inh 28.2µM
Cc1ccc(/C=C/C(=O)N2CCN(c3ccc(F)cc3)CC2)o1	ALDH1A1 inh inconclusive
CCC(=O)NC(c1ccccc1OC)c1ccc2cccnc2c1O (stereo not drawn)	KDM4E inh 25µM
CCCC[n+]1ccn(C2=C([O-])c3ccccc3C(=O)/C2=N\S(=O)(=O)c2ccc(Br)cc2)c1	Coupling enz -59, ALDH1A1 inh inconclusive
O=C1S/C(=C\c2ccc(N3CCOCC3)o2)C(=O)N1c1ccccc1	KDM4E inh inconclusive, Coupling enz -43.3, ALDH1A1 inh 0.891µM, Sfp inh 3.98µM
COc1ccc(Cc2nnc(NC(=O)C3CCN(C(=O)c4ccco4)CC3)s2)cc1	none (no result: RGS12 GoLoco inh, KDM4E inh, NPSR antagonist, ALDH1A1 inh)
CC(C)=NNc1nc2c(c(=O)n(C)c(=O)n2C)n1C	Sfp inh 22µM (no result: ALDH1A1 inh)
COc1ccc(S(=O)(=O)Nc2ccc(S(=O)(=O)N3CCCCC3)cc2)cc1C	ALDH1A1 inh 3.98µM
CSc1sc(-c2n[nH]c(=S)n2C)c2c1C=CCC2	KDM4E inh inconclusive, Coupling enz -34, Sfp inh 50µM (no result: ALDH1A1 inh)
O=C(COC(=O)C1CC(=O)N(Cc2ccco2)C1)c1ccc(OC(=O)c2ccccc2)cc1 (stereo not drawn)	ALDH1A1 inh 14.1µM, Sfp inh 31.6µM
c1coc(CNc2nc(-c3cccs3)cs2)c1	ALDH1A1 inh inconclusive
CC(=O)Nc1ccc(S(=O)(=O)N[C@H](C(=O)O)C(C)C)cc1	ALDH1A1 inh 10µM
CC(=O)OCC1(C)CN(c2ccccc2)N(C(C)=O)C1=O (stereo not drawn)	ALDH1A1 inh inconclusive
O=C(NC1CCCC1)C(c1ccccn1)N(Cc1ccc(F)cc1)C(=O)c1csnn1 (stereo not drawn)	none (no result: RGS12 GoLoco inh, KDM4E inh, NPSR antagonist, ALDH1A1 inh)
CCc1c(C(C)S(=O)(=O)c2ccccc2)[nH]c(=O)n1CC (stereo not drawn)	KDM4E inh inconclusive, ALDH1A1 inh inconclusive, Sfp inh 50µM
CCCN(/C=N/c1sc2c(c1C#N)CCCCC2)CCC	NPSR antagonist inconclusive, ALDH1A1 inh inconclusive, Sfp inh inconclusive (no result: Coupling enz)
COCCCNC(=O)Nc1ccc2c(c1)N(C)C(=O)CS2	none
CC(C)CNC(=S)N1CCN(C)CC1	none
Cc1ccc(S(=O)(=O)C(C#N)c2nc3ccccc3nc2N2CCCC2)cc1 (stereo not drawn)	KDM4E inh inconclusive, Coupling enz -30, ALDH1A1 inh inconclusive, Sfp inh inconclusive
O/N=C1\CCCc2ccc(Cl)cc21	none
CCN1CCN(C(=O)Cn2nc(C)c3sc4ccccc4c3c2=O)CC1	none (no result: RGS12 GoLoco inh, KDM4E inh, NPSR antagonist, ALDH1A1 inh)
S=C1NC[C@H](CC2CCCCC2)N1CCCCC1CCCCC1	none (no result: ALDH1A1 inh)
Cc1cccc(NS(=O)(=O)c2cc3c(cc2C)n(C)c(=O)c(=O)n3C)c1	none (no result: RGS12 GoLoco inh, KDM4E inh, NPSR antagonist, ALDH1A1 inh)
CN(C)c1ccc(C=NCCC2(O)CCOC(C)(C)C2)cc1 (stereo not drawn)	ALDH1A1 inh 0.56µM
C=CCn1c(SCC(=O)N(C)C2CCS(=O)(=O)C2)nc2ccccc2c1=O (stereo not drawn)	none
CCSc1nc2sc3c(c2c(=O)[nH]1)CCCC3	none
CC[n+]1c(C)sc2sc3ccccc3c21	RGS12 GoLoco inh 11.2µM, KDM4E inh 14.1µM, Sfp inh 2.82µM (no result: ALDH1A1 inh)
Cc1ccc2c(CC(=O)NCc3ccco3)coc2c1C	ALDH1A1 inh 25µM
COc1ccc(OC)c(-n2c(=S)[nH]c3cc(C(=O)NCCCN4CCCC4=O)ccc3c2=O)c1	Sfp inh inconclusive
Cc1cc(C)n(-c2nnc(Cl)c3ccccc23)n1	ALDH1A1 inh 3.55µM
Cc1ccc(S(=O)(=O)NC(CC(C)C)C(=O)N2CCCC2)cc1 (stereo not drawn)	none (no result: RGS12 GoLoco inh, KDM4E inh, Coupling enz, NPSR antagonist, ALDH1A1 inh)
Cc1nc(-c2cccc(NS(=O)(=O)c3ccccc3)c2)cs1	ALDH1A1 inh 14µM
Cc1cccc(-c2nsc(SCC(=O)NCc3ccco3)n2)c1	ALDH1A1 inh inconclusive, Sfp inh inconclusive
COc1ccc(Cl)cc1NC(=S)NCCc1ccc(S(N)(=O)=O)cc1	ALDH1A1 inh 6.31µM
C=CCNC(=O)c1ccc2c(=O)n(CCCN3CCCC3=O)c(=S)[nH]c2c1	ALDH1A1 inh 3.2µM, Sfp inh 79µM
C=CCNc1nc(-c2c(C)nc3sccn23)cs1	ALDH1A1 inh inconclusive
COc1ccc(CC2(CO)CCN(S(=O)(=O)c3sccc3C)CC2)cc1	ALDH1A1 inh 8.91µM
C#CCCOC(=O)Nc1ccccc1	none (no result: ALDH1A1 inh)
Cc1onc(-c2ccccc2)c1C(=O)NC(=S)NNC(=O)c1ccc(O)cc1O	KDM4E inh 11µM, ALDH1A1 inh inconclusive
Cc1ccc2nc(/C(C#N)=C\c3ccc([N+](=O)[O-])o3)[nH]c2c1	NPSR antagonist 10µM (no result: Coupling enz)
O=C(c1ccco1)N1CCN(C(=O)c2cnn(-c3ccc(Cl)cc3)c2C2CCNCC2)CC1	none (no result: RGS12 GoLoco inh, KDM4E inh, NPSR antagonist, ALDH1A1 inh)
